The whole screen tested about 5,500 compounds, of which about 2,000 (36%) were called active. Roughly 18% stayed inconclusive and do not appear here. No stated cut-off is given here; in the data, active means normalized growth mostly below about 0.91 (no sharp cut-off); inconclusive means no clear call, values can overlap the other calls; inactive means mostly above about 0.92. The list shows a part of the results.
Test: chemical genetic growth profiling, strain panel (AID 1159580);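 further: tested at 20 µM; growth read once vehicle control cultures reached saturation at 30 °C; 1 = growth at the plate median or of vehicle wells; lower values mean less growth of the strain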
Conditions: S. cerevisiae deletion strains, growth OD

Measured: normalized growth

N#CC(C#N)=NNc1ccc(C(F)(F)F)cc1
active: locus YAR019C, strain CDC15, hits give low values 0.135 | locus YBL105C, strain PKC1, hits give low values 0.148 | locus YBR135W, strain CKS1, hits give low values 0.135 | locus YBR136W, strain MEC1, hits give low values 0.147 | locus YBR160W, strain CDC28, hits give low values 0.168 | locus YDL017W, strain CDC7, hits give low values 0.178 | locus YDL028C, strain MPS1, hits give low values 0.311 | locus YDL101C, strain DUN1, hits give low values 0.124 | locus YDL108W, strain KIN28, hits give low values 0.152 | locus YDL132W, strain cdc53, hits give low values 0.126 | locus YDL214C, strain PRR2, hits give low values 0.131 | locus YDR052C, strain DBF4, hits give low values 0.255 | locus YDR054C, strain cdc34, hits give low values 0.138 | locus YDR226W, strain ADK1, hits give low values 0.178 | locus YDR477W, strain SNF1, hits give low values 0.116 | locus YER123W, strain YCK3, hits give low values 0.116 | locus YER133W, strain GLC7, hits give low values 0.11 | locus YFL009W, strain cdc4, hits give low values 0.132 | locus YFL029C, strain CAK1, hits give low values 0.138 | locus YFR003C, strain YPI1, hits give low values 0.339 | locus YFR019W, strain FAB1, hits give low values 0.12 | locus YFR028C, strain CDC14, hits give low values 0.144 | locus YGR040W, strain KSS1, hits give low values 0.113 | locus YGR052W, strain FMP48, hits give low values 0.129 | locus YGR092W, strain DBF2, hits give low values 0.105 | locus YHR030C, strain SLT2, hits give low values 0.144 | locus YHR079C, strain IRE1, hits give low values 0.155 | locus YHR082C, strain KSP1, hits give low values 0.169 | locus YHR205W, strain SCH9, hits give low values 0.0194 | locus YIL147C, strain SLN1, hits give low values 0.397 | locus YJL095W, strain BCK1, hits give low values 0.116 | locus YJL128C, strain PBS2, hits give low values 0.149 | locus YJL157C, strain FAR1, hits give low values 0.106 | locus YJR016C, strain ILV3, hits give low values 0.13 | locus YJR066W, strain TOR1 (second series), hits give low values 0.116 | locus YJR066W, strain TOR1, hits give low values 0.146 | locus YKL048C, strain ELM1, hits give low values 0.134 | locus YKL067W, strain YNK1, hits give low values 0.113 | locus YKL101W, strain HSL1, hits give low values 0.112 | locus YKL193C, strain SDS22, hits give low values 0.118 | locus YKL203C, strain TOR2, hits give low values 0.132 | locus YLR113W, strain HOG1, hits give low values 0.166 | locus YLR133W, strain CKI1, hits give low values 0.109 | locus YLR403W, strain SFP1, hits give low values 0.0217 | locus YML070W, strain DAK1, hits give low values 0.106 | locus YMR001C, strain CDC5, hits give low values 0.133 | locus YMR205C, strain PFK2 (second series), hits give low values 0.104 | locus YMR277W, strain FCP1, hits give low values 0.119 | locus YNL006W, strain LST8, hits give low values 0.194 | locus YNL020C, strain ARK1, hits give low values 0.128 | locus YNL161W, strain CBK1, hits give low values 0.137 | locus YNL183C, strain NPR1, hits give low values 0.141 | locus YNL207W, strain RIO2, hits give low values 0.155 | locus YNL222W, strain SSU72, hits give low values 0.131 | locus YNL307C, strain MCK1 (second series), hits give low values 0.133 | locus YOL078W, strain AVO1, hits give low values 0.117 | locus YOL136C, strain PFK27, hits give low values 0.111 | locus YOR061W, strain CKA2, hits give low values 0.108 | locus YOR119C, strain RIO1, hits give low values 0.119 | locus YOR231W, strain MKK1, hits give low values 0.126 | locus YOR329C, strain SCD5, hits give low values 0.187 | locus YPL031C, strain PHO85, hits give low values 0.116 | locus YPL153C, strain RAD53, hits give low values 0.107 | locus YPL204W, strain HRR25, hits give low values 0.115 | locus YPL209C, strain IPL1, hits give low values 0.135 | locus YPL256C, strain CLN2, hits give low values 0.179 | locus YPR025C, strain CCL1, hits give low values 0.154 | locus YPR106W, strain ISR1, hits give low values 0.116 | locus YPR111W, strain DBF20, hits give low values 0.122 | strain NNK1, hits give low values 0.124 | strain TSCII, hits give low values 0.137

From PubChem BioAssay AID1159580 (chemical genetic matrix, 2015)
